In PubChem BioAssay (NCI):
This is part of a sample that, as a whole, favours compounds with a hit. Of some 83,000 tested, about 20% had one in any assay.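 Assay: single dose, 48 h. Readout: percent growth (0 = no net growth; negative = cell death). Active: <10.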 Values without a mark were called inactive. Activity calls are given as the source filed them.

What follows are compounds tested on EKVX NSCLC (assay: NCI-60 one-dose screen, 48 h (100 = growth as untreated, 0 = no growth, -100 = all killed)). Conditions: 10 µM unless noted.

SMILES | growth
CCc1cc2c(cc1Cl)nc1c(=O)[nH]c(=O)nc-1n2CCOCC(C)(C)C | 71.2%
Cc1cc(=O)[nH]c(O)c1C#N | 94.3%
CC1(C)CC[C@]23CC[C@]4(C)[C@H](CC[C@@H]5[C@@]6(C)CC[C@H](NCO)C(C)(C)[C@@H]6CC[C@]54C)[C@H]2[C@H]1OC3 | 93.9%
CC(C)[C@H]1c2[nH]c3ccccc3c2C[C@H]2C(=O)N(CCCCCCC(=O)NO)CC(=O)N12 | 93%
Cn1cc(-c2nc(N)nnc2-c2c[nH]c3ccc(Br)cc23)c2cc(F)ccc21 | 78.5%
CCCCCCCCCCCC(=O)NC(C)(C)C(=O)N1CCCC1C(=O)NC(C)(C)C(=O)NC(C)(C)C(=O)N1CCCC1C(=O)NC(C)(C)C(=O)NC(C)(C)C(=O)N1CCCC1C(=O)NC(C)C(=O)NCCC(=O)NC(C)C(=O)NC(C)(C)C(=O)NC(C)(C)C(=O)NC(C)(C)C(=O)NCCC(=O)NC(C)(C)C(=O)NC(C)(C)C(=O)NC(C)(C)C(=O)NC(C)C(=O)NCCC(=O)O (stereo not given) | -88.5% (active)
CN1CCN(c2ccc(Nc3nc(NCCNC(=O)c4ccccc4)c4sccc4n3)cc2)CC1 | 97.3%
Cc1[nH]c(C(=O)Nc2ccccc2OCc2cccc(C(=O)NCCN)c2)cc1Cl | 105%
CCCc1[nH]c(-c2cc(N)ccc2Cl)c2c1C(=O)CCCC2 | 90.3%
O=C(Nc1ccc(N=Cc2c(O)[nH]c3ccccc23)cc1)Nc1ccc(S(=O)(=O)Nc2ncccn2)cc1 | 98.1%
CC1=Cc2ccccc2OC12C=Cc1ccccc1O2 (stereo not given) | 82.2%
NS(=O)(=O)c1ccc(CCn2c(-c3ccc(C(=O)O)cc3)nc(-c3ccccc3)c2-c2ccccc2)cc1 | 100%
COc1ccc(/C=N\NC(=O)c2cnn(CC(O)c3ccccc3)c2N)cc1OCc1ccc(Cl)cc1 (stereo not given) | 79.1%
CNc1sc(S(=O)(=O)NC)nc1S(=O)(=O)c1ccc(C)cc1 | 95.2%
C=C(C)[C@@H]1CC[C@]2(C(=O)N3CCN(C)CC3)CC[C@]3(C)[C@H](CC[C@@H]4[C@@]5(C)CC[C@H](OP(=O)(OCC)OCC)C(C)(C)[C@@H]5CC[C@]43C)[C@@H]12 | 72.8%
NS(=O)(=O)c1ccc(Nc2nc(Nc3ccccc3)nc(N3N=C(c4ccc(Cl)cc4)CC3c3ccc(Cl)cc3)n2)cc1 (stereo not given) | 56.9%
COc1cc(C(C)=C(c2ccc(OCCN(C)C)cc2)c2ccc(OCCN(C)C)cc2)ccc1F | 96.1%
CN1CCN(c2ccc(Nc3nc(NCCCNS(=O)(=O)c4ccc(F)cc4)c4sccc4n3)cc2)CC1 | 93.5%
CCOC(=O)c1c(NC(=O)c2ccc(C(F)(F)F)cc2)sc2c(CN3CCN(C)CC3)c(O)ccc12 | 21.5%
CC(O)c1cccc(/C(N)=N/C(N)=N/c2nc3ccccc3s2)c1 (stereo not given) | 91.9%

SMILES | growth
C#Cc1cc(C(=O)Nc2ccc(CNCCN3CCOCC3)c(C(F)(F)F)c2)ccc1C | 84.7%
COc1ccc(/C=N/NC(=O)CSc2nc(-c3cnccn3)cc(-c3cccs3)c2C#N)cc1 | 78.2%
Cn1cc(-c2nnc(N)nc2-c2c[nH]c3ccc(Br)cc23)c2cc(Br)ccc21 | 103%
COc1ccc2[nH]cc(-c3nc(N)nnc3-c3cn(C)c4ccc(Br)cc34)c2c1 | 38.1%
C#CCN(C)CCCOc1ccc(NCc2ccc(C(=O)NO)cc2)cc1Cl | 35.5%
CCN(CC)c1ccc(/C=N/NC(=O)c2ccc(NS(C)(=O)=O)cc2)c(O)c1 | 15.6%
O=C(CCCCCCN1CC(=O)N2[C@@H](c3ccc(Cl)s3)c3[nH]c4ccccc4c3C[C@H]2C1=O)NO | 49.1%
CC1(C)CC[C@]23CC[C@]4(C)[C@H](CC[C@@H]5[C@@]6(C)CC[C@H](N)C(C)(C)[C@@H]6CC[C@]54C)[C@H]2[C@H]1OC3 | 63.1%
Cc1ccc(S(=O)(=O)NCCCNc2nc(Nc3ccc(N4CCN(C)CC4)cc3)nc3ccsc23)cc1 | 78.8%
N#Cc1nc(-c2ccccc2)oc1N1CCC(C2(C(F)(F)F)N=N2)CC1 | 92.1%
O=C(CCCCCCN1CC(=O)N2[C@@H](c3cccs3)c3[nH]c4ccccc4c3C[C@H]2C1=O)NO | 92.2%
O=C(CCCCCCNC(=O)C(O)(O)C(F)(F)F)Nc1nc2ccccc2s1 | 27.5%
CNC(=O)c1cc(Oc2ccc3c(c2)sc2nc(-c4ccc(N(C)C)cc4)cn23)ccn1 | 53.8%
CC1=C(C)C(=O)C(Nc2cccc(C)c2)=C(Br)C1=O | 68.7%
CC(=C(c1ccc(OCCCN(C)C)cc1)c1ccc(OCCCN(C)C)cc1)c1ccc(Cl)cc1 | 94.7%
COc1cc(C(=O)c2cc(C(C)=O)c3cccc(C)n23)cc(OC)c1OC | 53.6%
C#Cc1nc(/C=C/CCCCCCC(=O)NO)cs1 | 89.5%
CCCCCc1ccc(S(=O)(=O)Nc2cc(-c3csc(N)n3)ccc2OC)cc1 | 86.4%
CCCc1cc2cc(-n3nc(CC)c4c3CC(C)(C)CC4=O)cc(NC3CCC(O)CC3)c2c(=O)[nH]1 (stereo not given) | 52.4%
Cc1ccc(-c2cc3nc(C(Cl)Cl)nc(-c4ccc(S(=O)(=O)N(C)C)cc4)n3n2)cc1 | 103%
